Reference: PubChem BioAssay (NCI)
About 83,000 compounds went through this panel and 20% of them were active in at least one assay; those are over-represented in the sample as a whole.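 Plates (96-well) were seeded with cells, treated with compound at one concentration, and incubated for 48 hours before percent growth was determined.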 Active and inactive are the calls of the source. How the source made its calls: active means growth percent below 10; inactive means the rest.

Tests used:
Assay in all cases: NCI-60 one-dose screen, 48 h (100 = growth as untreated, 0 = no growth, -100 = all killed)
Conditions in all cases: 10 µM unless noted
EKVX NSCLC = test system: EKVX NSCLC
SN12C renal = test system: SN12C renal
UO-31 renal = test system: UO-31 renal
TK-10 renal = test system: TK-10 renal
ACHN renal = test system: ACHN renal
CAKI-1 renal = test system: CAKI-1 renal
A498 renal = test system: A498 renal
CCRF-CEM leukemia = test system: CCRF-CEM leukemia
MOLT-4 leukemia = test system: MOLT-4 leukemia

Measured: growth

N#Cc1c(-c2ccc(C(F)(F)F)cc2)cc(N2CC(O)C2)n2c1nc1ccccc12
active: A498 renal -4.38%
inactive: EKVX NSCLC 63.6% | SN12C renal 72.3% | UO-31 renal 54.5% | TK-10 renal 64% | ACHN renal 43.4% | CAKI-1 renal 72.1% | CCRF-CEM leukemia 102% | MOLT-4 leukemia 103%

CN1CCN(CCCOc2ccc3nc(Nc4cc(Cl)cc(Cl)c4)ccc3c2)CC1
active: EKVX NSCLC -21.5% | SN12C renal -17.7% | UO-31 renal -87.6% | TK-10 renal -79.7% | ACHN renal -98.8% | CAKI-1 renal -32.6% | A498 renal -18.6% | CCRF-CEM leukemia -52.5% | MOLT-4 leukemia -67.8%

Cc1ccc(-n2nnc(C3=NCCc4c3[nH]c3ccc(Cl)cc43)c2C)cc1
inactive: EKVX NSCLC 70.8% | SN12C renal 81.6% | UO-31 renal 57.8% | TK-10 renal 78.9% | ACHN renal 57.2% | CAKI-1 renal 56.1% | A498 renal 66.5% | CCRF-CEM leukemia 27.8% | MOLT-4 leukemia 49.6%

O=C1NCC(=O)N(Cc2ccco2)[C@H]1Cc1ccccc1
inactive: EKVX NSCLC 89.2% | SN12C renal 98.1% | UO-31 renal 99.8% | TK-10 renal 85.5% | ACHN renal 105% | CAKI-1 renal 97.4% | A498 renal 52.9% | CCRF-CEM leukemia 103% | MOLT-4 leukemia 102%
